Activity calls are given as the source filed them. Rule for the calls: active = hit-call score of the fitted dose curve at least 0.9, where 1 is the maximum; inactive = score below 0.9.
Target: Transcription factor E2F1 (Homo sapiens) (UniProt Q01094)
Experiment: ATG_E2F_CIS: Attagene CIS-FACTORIAL HepG2 Assay for human E2F Transcription Factor 1 (AID 2282935)
Details: HepG2 Attagene cis-reporter, E2F reporter RNA transcripts; actives raise or lower the signal
Method: ATG_CIS is a cell-based, multiplexed-readout assay that uses HepG2, a human liver cell line, with measurements taken at 24 hours after chemical dosing in a 24-well plate.ATG_E2F_CIS is one of 52 assay component(s) measured or calculated from the ATG_CIS assay. It is designed to make measurements of mRNA induction, a form of inducible reporter, as detected with fluorescence intensity signals by Reverse transcription polymerase chain reaction (RT-PCR) and Capillary electrophoresis technology.Data from the assay component ATG_E2F_CIS was analyzed into 1 assay endpoint. This assay endpoint, ATG_E2F_CIS, was analyzed with bidirectional fitting relative to DMSO as the negative control and baseline of activity. Using a type of inducible reporter, measures of mRNA for gain or loss-of-signal activity can be used to understand the reporter gene at the transcription factor-level as they relate to the gene E2F1. Furthermore, this assay endpoint can be referred to as a primary readout, because this assay has produced multiple assay endpoints where this one serves a reporter gene function. To generalize the intended target to other relatable targets, this assay endpoint is annotated to the dna binding intended target family, where the subfamily is E2F transcription factor.
Human liver HepG2 cells are transiently transfected with multiple reporter transcription units (MRTUs) in 6-well plates using FuGene 6 reagent (Roche; 3 ml FuGene/1 mg DNA). The MRTU constructs are regulated by a cis-regulating element (promoter). […] A major difference between the CIS and TRANS system is that in CIS activities of endogenous TFs are measured, whereas the TRANS assay evaluates changes in activities of exogenous, chimeric NR-Gal4 proteins. […] At the end of 24 hour incubation, total RNA was isolated using TriZol reagent (Invitrogen). The isolated RNA is then reverse-transcribed using oligo(dT) primer and Mo-MLV reverse transcriptase (Invitrogen) with DNAse I (Ambion) treatment for 30 min. The one-tenth of the produced cDNA was amplified by PCR using Taq DNA polymerase (Invitrogen) and two reporter sequence-specific primers. The PCR products were fluorescently labeled by primer extension with 6-arboxyfluorescein (6-FAM) 5'-labeled reporter sequence-specific primer (2 min at 95 C, 20 s at 68 C and 10 min at 72 C) and these products were digested with 5U of HpaI (New England Biolabs) for 2h at 37 C. The fragments were purified using Qiaquick PCR columns (Qiagen), analyzed on an ABI 3130xL genetic analyzer (Applied Biosystems) with peak positions identified by using a set of X-rhodamine (ROX)-labeled MapMarker1000 molecular weight standards (BioVentures). The raw capillary electrophoresis data was processed using Attagraph software (Attagene).

Sequence of Transcription factor E2F1 (Homo sapiens) (Q01094 whole entry, looked up): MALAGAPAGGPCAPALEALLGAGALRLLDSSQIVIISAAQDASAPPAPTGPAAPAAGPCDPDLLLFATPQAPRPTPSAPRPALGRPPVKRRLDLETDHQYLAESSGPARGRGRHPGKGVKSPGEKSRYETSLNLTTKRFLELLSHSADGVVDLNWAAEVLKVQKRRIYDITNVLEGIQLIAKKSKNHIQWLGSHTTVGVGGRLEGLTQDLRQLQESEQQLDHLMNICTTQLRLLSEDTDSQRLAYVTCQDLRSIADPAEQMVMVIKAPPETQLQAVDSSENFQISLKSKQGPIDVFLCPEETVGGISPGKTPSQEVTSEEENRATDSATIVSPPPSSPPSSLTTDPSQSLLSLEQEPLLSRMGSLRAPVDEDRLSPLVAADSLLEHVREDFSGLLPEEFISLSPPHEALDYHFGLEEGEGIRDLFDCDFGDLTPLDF

Compound | outcome
C[N+](C)(C)CCO | inactive
CCCCCCCOC(C)=O | inactive
Nc1ccc(N)c([N+](=O)[O-])c1 | inactive
CCCCC/C=C\C=C\C(=O)OCC | inactive
CCC(C)COC(=O)CC(C)C (stereo not given) | inactive
CCCCOC(=O)C(C)OC(=O)CCC (stereo not given) | inactive
OCCN1CCOCC1 | inactive
c1coc(CNc2ncnc3nc[nH]c23)c1 | inactive
NCCN1CCNCC1 | inactive
CCn1cc(C(=O)O)c(=O)c2ccc(C)nc21 | inactive
CC(=O)OCC=C(C)CCC=C(C)CCC=C(C)C | inactive
CCCCCCCCCCCCOCCOS(=O)(=O)O | inactive
CCCCCCCC1CCCC1=O (stereo not given) | inactive
CCCOC(=O)CC | inactive
C=C/C(C)=C/C/C=C(\C)CCC=C(C)C | inactive
Cc1cc(N)n(-c2ccccc2)n1 | inactive
ClCCOCCOCCCl | inactive
c1ccc(OCCOc2ccccc2)cc1 | inactive
NC(=O)c1cnccn1 | inactive
CCCCOCCOC(=O)c1ccccc1C(=O)OCCOCCCC | inactive

Compound | outcome
COc1cc(OC)c2ccc(=O)oc2c1 | inactive
CC(=O)N(C)C | inactive
c1ccc2scnc2c1 | inactive
CC1(C)[C@H](C=C(Cl)Cl)[C@H]1C(=O)OCc1cccc(Oc2ccccc2)c1 | inactive
CCOC(=O)CC1(C)OCC(C)O1 (stereo not given) | inactive
CCCC1CCOC(C)S1 (stereo not given) | inactive
CC(O)CNCC(C)O (stereo not given) | inactive
CC=CC(=O)C1=C(C)C=CCC1(C)C | inactive
CCCCOCCOCCO | inactive
CCO[Si](CC)(OCC)OCC | inactive
CCNC(=S)NCC | inactive
C=C(C)C(=O)OCCOCCOC(=O)C(=C)C | inactive
Cc1ccccc1S | inactive
CC(=O)CCC(=O)O | inactive
CCCC1CCC(=O)CC1 | inactive
CC(C)Cc1ccccc1 | inactive
CC(=O)c1ccc2ccccc2c1 | inactive
CNC(=C[N+](=O)[O-])NCCSCc1ccc(CN(C)C)o1 | inactive
OC[C@H]1O[C@@H](O[C@H]2[C@H](O)[C@@H](O)[C@H](O)O[C@@H]2CO)[C@H](O)[C@@H](O)[C@H]1O | inactive
CC(C)=CC(=O)O | inactive

From PubChem BioAssay (EPA / NIEHS)
